About 1,100 (48%) of roughly 2,300 compounds were called active. The set was probably picked from earlier hits. Some of the results follow. Results with a measured potency or affinity are listed apart. Values without a mark were called inactive. The rule behind the calls is not given here.
Test: S. typhi counter-screen signal inhibition – fluorescence, 4 h, counter-screen for PhoP regulon inhibitor project, dose response (AID 2384)
Details: S. typhi GFP reporter counter-screen; series mostly up to 150 µM; inhibition: at the top concentration

Structure (SMILES)	inhibition
COc1cccc(/C=N/NC(=O)C(=O)N2CCCC2)c1O	36.2%
Cn1cc(C(=O)N/N=C/C(Br)=C/c2ccccc2)ccc1=O	-0.23%
C/C(=N\NC(=O)c1c(Br)c(C)nn1C)c1ccc(NC(=O)c2ccoc2C)cc1	-10.8%
COc1cccc(/C=N/NC(=O)CO/N=C(\C)c2cccs2)c1OC	1.19%
COc1cccc(/C=N/NC(=O)CSCC(=O)Nc2ccccc2)c1O	35.8%
O=C(Nc1ccc2[nH]c(=S)sc2c1)Nc1ccccc1F	38.3%
CC1=C([N+](=O)[O-])C(c2cccc(Br)c2)C2=C(N1)c1ccccc1C2=O (stereo unspecified)	3.59%
Cn1nnnc1SCc1nnc(-c2ccccc2Br)o1	25.7%
Cc1c(C)c2ccc(OC(C)C(=O)N[C@@H](Cc3c[nH]c4ccccc34)C(=O)O)c(C)c2oc1=O (stereo partly specified)	9.71%
COc1ccc(-c2nnn(-c3ccc(Cl)cc3Cl)c2N)cc1	15.7%
CC(=O)Oc1ccc(C(=O)Nc2ccc3c(c2)C(=O)N(CCC(=O)O)C3=O)cc1	19.9%
Cc1ccccc1-n1ncc2c([N+](=O)[O-])cc([N+](=O)[O-])cc21	22.4%
COc1cc(NS(=O)(=O)c2ccc(NC(=S)Nc3ccccc3)cc2)nc(OC)n1	-64.8%
Cc1[nH]n(-c2ccccc2)c(=O)c1C(c1cccc([N+](=O)[O-])c1O)c1c(C)[nH]n(-c2ccccc2)c1=O	38.4%
Cc1ccc(-n2[nH]c(C)c(C=NCc3ccncc3)c2=O)cc1	-25.8%
COc1ccc(CCNC(=O)CSc2ccc(-c3ccncc3)nn2)cc1	-28.5%
O=C(Nc1ccc2c(c1)OCCO2)C(=S)NCc1ccccc1	-17.1%
O=C(CCN1CCC(c2ccccc2)C1)c1ccc2c(c1)OCCO2 (stereo unspecified)	32.1%
Cc1ccc(N(C(=O)c2sc(C)nc2C)C(C(=O)NCc2ccco2)c2ccccc2)cc1 (stereo unspecified)	20.7%
COc1ccc(C2=NN3C(=O)c4c(ccc(OC)c4OC)C3C2)cc1 (stereo unspecified)	33.9%
O=c1ccnc(Sc2ncccc2[N+](=O)[O-])[nH]1	38.7%
O=[N+]([O-])c1cccnc1S(=O)(=O)c1ccccc1	5.22%

Structure (SMILES)	inhibition
CC(=O)NS(=O)(=O)c1ccc(Nc2ccc([N+](=O)[O-])c3nonc23)cc1	2.51%
COc1ccc(CCN(C(=O)C(F)(F)F)C(C(=O)NC2CCCC2)c2cccs2)cc1 (stereo unspecified)	3.89%
CCCCNC(=O)NS(=O)(=O)c1ccc(C(=O)OC)o1	-10.3%
CC(C)OC(=O)c1cccc(C(=O)Oc2ccc(Br)cc2)n1	-9.99%
Nc1ccc(S(=O)(=O)Nc2ccc(Cl)nn2)cc1	-47%
CN1CCN(C2=Cc3cc(Cl)ccc3Sc3cc(F)ccc32)CC1	30%
CN1CCN(c2ccc(C(=O)c3cn(-c4ccc(F)c(Cl)c4)nn3)cc2)CC1	5.83%
CCc1nnc(NS(=O)(=O)c2ccc(N=Cc3c(C)[nH]n(-c4ccc(C)cc4)c3=O)cc2)s1	33%
COC(=O)C1=C(C)N(C2CCCC2)C(=O)C1(NC(C)=O)C(F)(F)F (stereo unspecified)	-13.7%
O=C(CN(Cc1ccco1)C(=O)CNS(=O)(=O)c1ccc(Cl)cc1)NCc1ccc(F)cc1	-17.2%
CC(=O)c1ccc(OC(=O)c2cc3ccccc3oc2=O)cc1	14.8%
CN(C)CCN1C(=O)C(O)=C(C(=O)c2cc3ccccc3o2)C1c1ccccn1 (stereo unspecified)	-12.4%
O=C(O)c1ccc(S(=O)(=O)NC2CC2)cc1	16%
Cc1cccc(OCc2nnc(SCC(=O)N3CCCC3)n2C)c1	9.88%
CCCCOc1ccc(-c2nnn(CC(=O)Nc3ncc(CC(=O)OCC)s3)n2)cc1	-14%
Cc1ccc(OCCCCn2c(CO)nc3ccccc32)cc1	22.4%
Cc1ccc2nc(/C(C#N)=C\c3ccc(N4CCCCC4)c([N+](=O)[O-])c3)[nH]c2c1	17.9% [at 9.38 µM]
CCCCc1cc(=O)oc2cc(C)cc(OCC(=O)NCC3CCC(C(=O)O)CC3)c12 (stereo unspecified)	20.5%
Cc1cccc(N2C(=O)CS/C2=N\NC(=O)c2ccc(Br)cc2)c1C	33.8%
Cc1ccc(/C=C2\SC(=S)N(c3cccnc3)C2=O)o1	-11.2%
Cc1c(C(=O)O)sc(=S)n1-c1ccc(Cl)cc1	-14.3%
O=C1c2ccc3c4c(ccc(c24)C(=O)N1c1cccc(O)c1)C(=O)N(c1cccc(O)c1)C3=O	-25.5%

Structure (SMILES)	inhibition
CC(=O)NCc1ccc(C(=O)CSc2nnc(-c3ccncc3)n2Cc2ccccc2)o1	5.35%
COc1ccc(S(=O)(=O)N[C@H](C(=O)N2CC[C@@]3(O)CCCC[C@H]3C2)c2ccccc2)cc1	8.21%
COc1ccc(OC)c(S(=O)(=O)N2CCC(C(=O)NCCc3ccc(OC)c(OC)c3)CC2)c1	11.8%
COc1ccc(OC)c(NC(=O)CCNS(=O)(=O)c2ccc3c(c2)c(=O)n(C)c(=O)n3C)c1	-22.5%
Clc1ccc(OCc2nn3c(C4CCCCC4)nnc3s2)c(Cl)c1	3.08%
O=C(CCCOc1ccc(Cl)cc1Cl)NNC(=O)C1CCC1	-6%
CC(C)OC(=O)Cn1c(=O)sc2ccccc21	12.4%
CC/C(=N\Nc1ccnc2cc(Cl)ccc12)c1ccc(O)cc1	37.8%
Cc1ccc(NC(=O)CS(=O)CC(=O)Nc2ccccc2-c2ccc(C)o2)cc1 (stereo unspecified)	-5.22%
Cc1ccc(NC(=O)Cc2ccc(F)cc2)cc1	1.72%
CC1CCN(CC(CS(=O)(=O)c2ccc([N+](=O)[O-])cc2)N2CCC(C)CC2)CC1 (stereo unspecified)	5.45%
C=CCN(c1ccccc1)S(=O)(=O)c1cccc2cccnc12	16.4%
CC1CC(C)CN(S(=O)(=O)c2cccc3cccnc23)C1 (stereo unspecified)	18.1%
Cc1cc(C(=O)OCC(=O)Nc2cccc(S(=O)(=O)N3CCOCC3)c2)c(C)o1	13.7%
Cc1nc(N=Nc2ccc(O)cc2)n[nH]1	-1.9%
Cc1cccc(-n2ccnc2CN2CCN(C3CCCC3)C(CCO)C2)c1 (stereo unspecified)	10.4%
O=C1c2[nH]nc(-c3ccccc3O)c2C(c2ccc(F)cc2)N1CC1CCCO1 (stereo unspecified)	20%
COc1ccccc1-c1cc2nc(C)c(CCC(=O)NC(C)CCc3ccco3)c(C)n2n1 (stereo unspecified)	-15.5%
O=C(NCCCn1ccnc1)c1cc2c(ccc3ccccc32)o1	2.24%
O=C(/C=C/c1ccc(Cl)cc1)NCCCn1ccnc1	0.67%
CC(=O)CC1OC(=O)C(Br)=C1NCc1ccccc1 (stereo unspecified)	-3.4%
Cc1ccc(-n2c(Cc3noc4ccccc34)n[nH]c2=S)cc1	10.6%
